Assays:
Assay in all cases: SPOT peptide array binding signal intensity (averaged, normalized) (arbitrary units (background-subtracted, floor 0; scale differs between SH3 domains)); higher = stronger binding of the SH3 domain to the peptide
AgAbp1 = target: AgAbp1
Summary of the method: (§1)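 Peptides were synthetic 15-mers on cellulose membranes, with every cysteine replaced by serine. They were incubated overnight at 4°C with GST-SH3 domains from four yeast species at 10 μg/ml in TBS-based blocking buffer. Binding signal, the replicate-averaged normalized and background-subtracted spot intensity, is in arbitrary units that differ between domains.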

AgBbc1 = target: AgBbc1
Summary of the method: as §1

AgBem1-D1 = target: AgBem1-D1
Summary of the method: as §1

AgBzz1-D1 = target: AgBzz1-D1
Summary of the method: as §1

AgBzz1-D2 = target: AgBzz1-D2
Summary of the method: as §1

AgCyk3 = target: AgCyk3
Summary of the method: as §1

AgFus1 = target: AgFus1
Summary of the method: as §1

AgHof1 = target: AgHof1
Summary of the method: as §1

AgHse1 = target: AgHse1
Summary of the method: as §1

AgLsb1 = target: AgLsb1
Summary of the method: as §1

AgLsb4 = target: AgLsb4
Summary of the method: as §1

AgMyo5 = target: AgMyo5
Summary of the method: as §1

AgNbp2 = target: AgNbp2
Summary of the method: as §1

AgRvs167 = target: AgRvs167
Summary of the method: as §1

AgSho1 = target: AgSho1
Summary of the method: as §1

AgSla1-D1-D2 = target: AgSla1-D1-D2
Summary of the method: as §1

AgSla1-D3 = target: AgSla1-D3
Summary of the method: as §1

CaAbp1-D1 = target: CaAbp1-D1
Summary of the method: as §1

CaAbp1-D2 = target: CaAbp1-D2
Summary of the method: as §1

CaBbc1 = target: CaBbc1
Summary of the method: as §1

CaBem1-D1 = target: CaBem1-D1
Summary of the method: as §1

CaBzz1-D1 = target: CaBzz1-D1
Summary of the method: as §1

CaBzz1-D2 = target: CaBzz1-D2
Summary of the method: as §1

CaCyk3 = target: CaCyk3
Summary of the method: as §1

CaFus1 = target: CaFus1
Summary of the method: as §1

CaHof1 = target: CaHof1
Summary of the method: as §1

CaHse1 = target: CaHse1
Summary of the method: as §1

CaLsb1 = target: CaLsb1
Summary of the method: as §1

CaLsb4 = target: CaLsb4
Summary of the method: as §1

CaMyo5 = target: CaMyo5
Summary of the method: as §1

CaNbp2 = target: CaNbp2
Summary of the method: as §1

CaRvs167 = target: CaRvs167
Summary of the method: as §1

CaRvs167-3 = target: CaRvs167-3
Summary of the method: as §1

CaSho1 = target: CaSho1
Summary of the method: as §1

CaSla1-D1-D2 = target: CaSla1-D1-D2
Summary of the method: as §1

CaSla1-D3 = target: CaSla1-D3
Summary of the method: as §1

ScAbp1 = target: ScAbp1
Summary of the method: as §1

ScBbc1 = target: ScBbc1
Summary of the method: as §1

ScBem1-D1 = target: ScBem1-D1
Summary of the method: as §1

ScBzz1-D1 = target: ScBzz1-D1
Summary of the method: as §1

ScBzz1-D2 = target: ScBzz1-D2
Summary of the method: as §1

ScCyk3 = target: ScCyk3
Summary of the method: as §1

ScFus1 = target: ScFus1
Summary of the method: as §1

ScHof1 = target: ScHof1
Summary of the method: as §1

ScHse1 = target: ScHse1
Summary of the method: as §1

ScLsb1 = target: ScLsb1
Summary of the method: as §1

ScLsb2 = target: ScLsb2
Summary of the method: as §1

ScLsb3 = target: ScLsb3
Summary of the method: as §1

ScLsb4 = target: ScLsb4
Summary of the method: as §1

ScMyo3 = target: ScMyo3
Summary of the method: as §1

ScMyo5 = target: ScMyo5
Summary of the method: as §1

ScNbp2 = target: ScNbp2
Summary of the method: as §1

ScPex13 = target: ScPex13
Summary of the method: as §1

ScRvs167 = target: ScRvs167
Summary of the method: as §1

ScSho1 = target: ScSho1
Summary of the method: as §1

ScSla1-D1-D2 = target: ScSla1-D1-D2
Summary of the method: as §1

ScSla1-D3 = target: ScSla1-D3
Summary of the method: as §1

SpAbp1-D1 = target: SpAbp1-D1
Summary of the method: as §1

SpBbc1 = target: SpBbc1
Summary of the method: as §1

SpBzz1-D1 = target: SpBzz1-D1
Summary of the method: as §1

SpBzz1-D2 = target: SpBzz1-D2
Summary of the method: as §1

SpCyk3 = target: SpCyk3
Summary of the method: as §1

SpHof1 = target: SpHof1
Summary of the method: as §1

SpHof1-2 = target: SpHof1-2
Summary of the method: as §1

SpHof1-3 = target: SpHof1-3
Summary of the method: as §1

SpHse1 = target: SpHse1
Summary of the method: as §1

SpLsb1 = target: SpLsb1
Summary of the method: as §1

SpLsb4 = target: SpLsb4
Summary of the method: as §1

SpMyo1 = target: SpMyo1
Summary of the method: as §1

SpNbp2 = target: SpNbp2
Summary of the method: as §1

SpPex13 = target: SpPex13
Summary of the method: as §1

SpRvs167 = target: SpRvs167
Summary of the method: as §1

SpSla1-D1-D2 = target: SpSla1-D1-D2
Summary of the method: as §1

SpSla1-D3 = target: SpSla1-D3
Summary of the method: as §1

LPMNIQPDLPPRKIM
SPOT peptide array binding signal intensity (AgAbp1): 11.5 | SPOT peptide array binding signal intensity (AgBbc1): 73.8 | SPOT peptide array binding signal intensity (AgBem1-D1): 263 | SPOT peptide array binding signal intensity (AgBzz1-D1): ≤ 0 | SPOT peptide array binding signal intensity (AgBzz1-D2): 5 | SPOT peptide array binding signal intensity (AgCyk3): 6 | SPOT peptide array binding signal intensity (AgFus1): 301 | SPOT peptide array binding signal intensity (AgHof1): 109 | SPOT peptide array binding signal intensity (AgHse1): 139 | SPOT peptide array binding signal intensity (AgLsb1): 904 | SPOT peptide array binding signal intensity (AgLsb4): 3030 | SPOT peptide array binding signal intensity (AgMyo5): ≤ 0 | SPOT peptide array binding signal intensity (AgNbp2): 152 | SPOT peptide array binding signal intensity (AgRvs167): 525 | SPOT peptide array binding signal intensity (AgSho1): 218 | SPOT peptide array binding signal intensity (AgSla1-D1-D2): ≤ 0 | SPOT peptide array binding signal intensity (AgSla1-D3): 2.5 | SPOT peptide array binding signal intensity (CaAbp1-D1): 63.5 | SPOT peptide array binding signal intensity (CaAbp1-D2): 59.5 | SPOT peptide array binding signal intensity (CaBbc1): 423 | SPOT peptide array binding signal intensity (CaBem1-D1): 42 | SPOT peptide array binding signal intensity (CaBzz1-D1): 290 | SPOT peptide array binding signal intensity (CaBzz1-D2): 98.2 | SPOT peptide array binding signal intensity (CaCyk3): 15 | SPOT peptide array binding signal intensity (CaFus1): 1460 | SPOT peptide array binding signal intensity (CaHof1): ≤ 0 | SPOT peptide array binding signal intensity (CaHse1): 224 | SPOT peptide array binding signal intensity (CaLsb1): 16.2 | SPOT peptide array binding signal intensity (CaLsb4): 7000 | SPOT peptide array binding signal intensity (CaMyo5): 60 | SPOT peptide array binding signal intensity (CaNbp2): 410 | SPOT peptide array binding signal intensity (CaRvs167): 1050 | SPOT peptide array binding signal intensity (CaRvs167-3): 0.5 | SPOT peptide array binding signal intensity (CaSho1): 799 | SPOT peptide array binding signal intensity (CaSla1-D1-D2): 409 | SPOT peptide array binding signal intensity (CaSla1-D3): 242 | SPOT peptide array binding signal intensity (ScAbp1): 16 | SPOT peptide array binding signal intensity (ScBbc1): 7.5 | SPOT peptide array binding signal intensity (ScBem1-D1): 1 | SPOT peptide array binding signal intensity (ScBzz1-D1): 13 | SPOT peptide array binding signal intensity (ScBzz1-D2): 10.5 | SPOT peptide array binding signal intensity (ScCyk3): 9 | SPOT peptide array binding signal intensity (ScFus1): 510 | SPOT peptide array binding signal intensity (ScHof1): ≤ 0 | SPOT peptide array binding signal intensity (ScHse1): 92 | SPOT peptide array binding signal intensity (ScLsb1): 362 | SPOT peptide array binding signal intensity (ScLsb2): 218 | SPOT peptide array binding signal intensity (ScLsb3): 5190 | SPOT peptide array binding signal intensity (ScLsb4): 3270 | SPOT peptide array binding signal intensity (ScMyo3): 14 | SPOT peptide array binding signal intensity (ScMyo5): 0.75 | SPOT peptide array binding signal intensity (ScNbp2): 348 | SPOT peptide array binding signal intensity (ScPex13): 234 | SPOT peptide array binding signal intensity (ScRvs167): 2170 | SPOT peptide array binding signal intensity (ScSho1): 682 | SPOT peptide array binding signal intensity (ScSla1-D1-D2): 192 | SPOT peptide array binding signal intensity (ScSla1-D3): 212 | SPOT peptide array binding signal intensity (SpAbp1-D1): 48 | SPOT peptide array binding signal intensity (SpBbc1): ≤ 0 | SPOT peptide array binding signal intensity (SpBzz1-D1): 362 | SPOT peptide array binding signal intensity (SpBzz1-D2): 5.5 | SPOT peptide array binding signal intensity (SpCyk3): 9.5 | SPOT peptide array binding signal intensity (SpHof1): 21.5 | SPOT peptide array binding signal intensity (SpHof1-2): 18.2 | SPOT peptide array binding signal intensity (SpHof1-3): 11 | SPOT peptide array binding signal intensity (SpHse1): 174 | SPOT peptide array binding signal intensity (SpLsb1): 160 | SPOT peptide array binding signal intensity (SpLsb4): 4630 | SPOT peptide array binding signal intensity (SpMyo1): 75 | SPOT peptide array binding signal intensity (SpNbp2): 59 | SPOT peptide array binding signal intensity (SpPex13): 42.5 | SPOT peptide array binding signal intensity (SpRvs167): 2340 | SPOT peptide array binding signal intensity (SpSla1-D1-D2): 2.5 | SPOT peptide array binding signal intensity (SpSla1-D3): 148

LPPPPPPPPPPPLPQ
SPOT peptide array binding signal intensity (AgAbp1): 11 | SPOT peptide array binding signal intensity (AgBbc1): 1.25 | SPOT peptide array binding signal intensity (AgBem1-D1): ≤ 0 | SPOT peptide array binding signal intensity (AgBzz1-D1): 42.5 | SPOT peptide array binding signal intensity (AgBzz1-D2): 1 | SPOT peptide array binding signal intensity (AgCyk3): 1 | SPOT peptide array binding signal intensity (AgFus1): 3 | SPOT peptide array binding signal intensity (AgHof1): 128 | SPOT peptide array binding signal intensity (AgHse1): 21 | SPOT peptide array binding signal intensity (AgLsb1): 1.5 | SPOT peptide array binding signal intensity (AgLsb4): ≤ 0 | SPOT peptide array binding signal intensity (AgMyo5): 640 | SPOT peptide array binding signal intensity (AgNbp2): 28.5 | SPOT peptide array binding signal intensity (AgRvs167): ≤ 0 | SPOT peptide array binding signal intensity (AgSho1): ≤ 0 | SPOT peptide array binding signal intensity (AgSla1-D1-D2): 4.5 | SPOT peptide array binding signal intensity (AgSla1-D3): ≤ 0 | SPOT peptide array binding signal intensity (CaAbp1-D1): 9 | SPOT peptide array binding signal intensity (CaAbp1-D2): ≤ 0 | SPOT peptide array binding signal intensity (CaBbc1): ≤ 0 | SPOT peptide array binding signal intensity (CaBem1-D1): 3 | SPOT peptide array binding signal intensity (CaBzz1-D1): 1990 | SPOT peptide array binding signal intensity (CaBzz1-D2): 495 | SPOT peptide array binding signal intensity (CaCyk3): ≤ 0 | SPOT peptide array binding signal intensity (CaFus1): ≤ 0 | SPOT peptide array binding signal intensity (CaHof1): ≤ 0 | SPOT peptide array binding signal intensity (CaHse1): 5.75 | SPOT peptide array binding signal intensity (CaLsb1): ≤ 0 | SPOT peptide array binding signal intensity (CaLsb4): ≤ 0 | SPOT peptide array binding signal intensity (CaMyo5): 182

From the supplement of paper PMC4466140
